Test results reported in PubChem BioAssay (NCATS).
Results filed as inconclusive are left out. Calls of active or inactive are those of the source. Calls come from the whole dose curve; as a rule, active = well fitted curve in the direction sought with a large enough effect; inconclusive = small, poorly fitted or top-dose-only effect, or another doubt; inactive = no such curve, though single readings can be large; an effect the other way counts as inactive or inconclusive.

How the values were obtained:
[1] = Cell Viability - H-4-II-E (AID 543);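 note: cells exposed to compound for 40 hours; % is set by controls: 0 for no effect and ±100 for the full control effect; nearly all actives have a fitted effect of over 35% in size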
Procedure, shortened: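 AC50 from Hill-modelled qHTS concentration-response curves. H-4-II-E rat hepatoma cells in complete medium, 40 hr exposure at 37 °C, viability by CellTiter-Glo ATP luminescence.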

[2] = Cell Viability - SH-SY5Y (AID 544); details: SH-SY5Y neuroblastoma cell viability; viability change, negative = cytotoxic: at 92.2 µM (top of the series);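 note: cells exposed to compound for 40 hours; nearly all actives have a fitted effect of over 55% in size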
Procedure, shortened: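 Quantitative HTS in SH-SY5Y neuroblastoma cells, 40 hr treatment at 37 °C, ATP content by luciferase luminescence; AC50 from Hill fits.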

[3] = Cell Viability - Renal Proximal Tubule (AID 545);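 note: cells exposed to compound for 40 hours; nearly all actives have a fitted effect of over 40% in size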
Procedure, shortened: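 Cytotoxicity is scored as a concentration-dependent drop in cellular ATP in primary rat renal proximal tubule cells exposed for 40 hr. AC50 derives from Hill modelling.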

[4] = Cellular Toxicity (caspase-3) HepG2 (AID 654);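 note: cells exposed to compound for 16 hours before reading; 0% = DMSO alone and 100% = caspase signal from 100 µM tamoxifen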
Procedure, shortened: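 Concentration-response AC50 values reflect caspase-3/7 induction in HepG2 cells after 16 hours of compound exposure, quantified by luminescence from liberated aminoluciferin and referenced to 100 uM tamoxifen as full stimulation.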

[5] = Cellular Toxicity (caspase-3) Jurkat (AID 655); details: Jurkat caspase-3 activation, luminescence; caspase-3 activation: at 92.2 µM (top of the series), DMSO = 0%, tamoxifen = 100%;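 note: cells exposed to compound for 16 h at 37 °C before reading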
Procedure, shortened: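 Caspase 3/7 activation is scored as increased luminescence in Jurkat cells cultured with compound for 16 hours in complete medium. AC50 values come from Hill fits of qHTS concentration-response data normalized to DMSO and 100 uM tamoxifen controls.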

[6] = Cellular Toxicity (caspase-3) HUV-EC-C (AID 656)
Procedure, shortened: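 Read-out: luminescence proportional to caspase 3/7 activity, measured 20 min after adding Caspase-Glo 3/7 reagent. Cells (HUV-EC-C) had received compound for 16 hr at 37°C. Increases relative to DMSO and 100 uM tamoxifen gave concentration-response AC50 values.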

[7] = Cellular Toxicity (caspase-3) SHSY5Y (AID 657)
Procedure, shortened: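 Cells plated and incubated 5 h at 37 °C, dosed over a concentration range, incubated 16 h, then given Caspase-Glo 3/7 reagent for 1 h at room temperature before luminescence reading. Staurosporine (10 uM) defined full stimulation.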

[8] = Cellular Toxicity (caspase-3) BJ (AID 658);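 note: 0% = DMSO basal and 100% = 10 µM staurosporine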
Procedure, shortened: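 Caspase-Glo 3/7 luminescence, read 1 hr after reagent at room temperature, in normal BJ fibroblasts exposed 16 hours at 37 °C. AC50 values from Hill-equation concentration-response, scaled between DMSO basal and 10 uM staurosporine as 100%.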

[9] = Cellular Toxicity (caspase-3) Mesangial (AID 660); details: mesangial cells, normalized: DMSO 0%, 100 µM tamoxifen 100%; at 91.7 µM (top of the series);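 note: cells exposed to compound for 16 h before the caspase read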
Procedure, shortened: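 AC50 values come from Hill-equation fits of caspase 3/7 activation, measured as Caspase-Glo luminescence in human glomerular mesangial cells exposed to compound for 16 h at 37 °C; 100% set by 100 uM tamoxifen.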

[10] = Cellular Toxicity (caspase-3) SK-N-SH (AID 661);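 note: 0% = DMSO basal and 100% = 10 µM staurosporine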
Procedure, shortened: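 Apoptosis readout in SK-N-SH neuroblastoma: Caspase-Glo 3/7 luminescence following 16 hr treatment in complete culture medium. Normalization used DMSO and 10 uM staurosporine controls.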

[11] = Cellular Toxicity (caspase-3) H-4-II-E (AID 663); details: H-4-II-E rat hepatoma, scaled: DMSO 0%, 100 µM tamoxifen 100%; at 92.2 µM (top of the series);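 note: cells exposed to compound for 16 hr before readout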
Procedure, shortened: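 Caspase 3/7 activation measured by luminescent aminoluciferin substrate cleavage after 16 hr compound treatment of H-4-II-E cells in complete medium. Increase normalized between DMSO (basal) and 100 uM tamoxifen (100%); Hill-equation AC50 from concentration-response.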

[12] = Cellular Toxicity (caspase-3) Hek293 (AID 664); details: HEK293 caspase-3 activation, DMSO = 0%, 100 µM tamoxifen = 100%; at 92.2 µM (top of the series);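 note: cells exposed to compound for 16 h at 37 °C before readout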
Procedure, shortened: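 Apoptosis readout: Caspase-Glo 3/7 signal in human HEK293 cells following 16-hour compound incubation. Responses scaled between DMSO baseline and 100 uM tamoxifen.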

[13] = Cellular Toxicity (caspase-3) N2a (AID 665);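 note: compound exposure lasted 16 h at 37 °C before readout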
Procedure, shortened: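 Concentration-response qHTS: compound-induced caspase-3/7 luminescence in N2a cells (16 h, 37 °C), relative to DMSO and 10 uM staurosporine controls; AC50 obtained using the standard Hill equation.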

[14] = Cellular Toxicity (caspase-3) NIH 3T3 (AID 666);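 note: 0% = DMSO basal and 100% = 100 µM tamoxifen stimulation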
Procedure, shortened: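 Activity: caspase-3/7 induction, NIH 3T3 cells, 16 hr treatment at 37°C, luminescent Caspase-Glo detection; AC50 via Hill equation.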

[15] = Cellular Toxicity (caspase-3) Renal Proximal Tubule (AID 667); details: Potency: caspase-3 activation;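 note: cells exposed to compound for 16 hours at 37 °C before detection; 0% = DMSO basal and 100% = 10 µM staurosporine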
Procedure, shortened: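 In qHTS format, rat primary proximal tubule cells seeded at 1000 per well are exposed to compounds for 16 hours at 37 °C. An increase in Caspase-Glo 3/7 luminescence indicates caspase activation.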

[16] = biological target: Cytochrome P450 3A4 (Homo sapiens) (UniProt P08684); test: qHTS Assay for Inhibitors and Substrates of Cytochrome P450 3A4 (AID 884); note: % is set by controls: 0 for no effect and ±100 for the full control effect; nearly all actives have a fitted effect of over 50% in size
Sequence of Cytochrome P450 3A4 (Homo sapiens) (P08684 whole entry, looked up): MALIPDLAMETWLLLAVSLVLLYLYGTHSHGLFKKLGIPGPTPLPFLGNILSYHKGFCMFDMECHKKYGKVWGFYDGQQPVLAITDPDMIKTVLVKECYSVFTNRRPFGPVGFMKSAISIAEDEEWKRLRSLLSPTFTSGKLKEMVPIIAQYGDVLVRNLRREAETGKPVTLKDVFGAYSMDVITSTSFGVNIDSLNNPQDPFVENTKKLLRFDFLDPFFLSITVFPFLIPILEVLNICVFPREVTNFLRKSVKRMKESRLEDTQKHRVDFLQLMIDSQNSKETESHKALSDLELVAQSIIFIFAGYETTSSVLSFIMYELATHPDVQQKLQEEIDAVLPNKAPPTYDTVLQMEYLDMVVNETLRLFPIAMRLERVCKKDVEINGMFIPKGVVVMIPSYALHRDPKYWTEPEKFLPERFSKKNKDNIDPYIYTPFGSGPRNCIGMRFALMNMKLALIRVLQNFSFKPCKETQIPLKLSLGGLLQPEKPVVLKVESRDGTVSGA
Procedure, shortened: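 Luminescent readout of luciferin produced by CYP3A4 (20 nM) dealkylation of Luciferin-PPXE, 25 uM (its KM). NADPH-driven reaction ran 60 min at RT after 10 min compound preincubation; data scaled to 57 uM ketoconazole as 100% inhibition.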

[17] = Cell Viability - LYMP2-001 (AID 921);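 note: cells exposed to compound for 24 h at 37 °C; 0% = DMSO only and full inhibition = tetraoctylammonium bromide control wells; nearly all actives have a fitted effect of over 70% in size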
Procedure, shortened: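 qHTS, 1536-well; lymphoblastoid cells, 24 hr compound, 37 C; ATP by CellTiter-Glo, 30 min RT; luminescence; Hill-fit AC50.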

[18] = Cellular Toxicity (caspase-3) MRC-5 (AID 659);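 note: 0% = DMSO basal and 100% = 10 µM staurosporine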
Procedure, shortened: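 Luminescent Caspase-Glo 3/7 read-out (1 h, room temperature) after a 16 h, 37 °C compound exposure of MRC-5 lung fibroblasts at 1500 cells/well. Concentration-response AC50 from Hill equation; 0% DMSO, 100% 10 uM staurosporine.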

[19] = Cell Viability - Mesenchymal (AID 546);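 note: cells exposed to compound for 40 hours before reading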
Procedure, shortened: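 CellTiter-Glo luminescence (intracellular ATP, 20 min room temperature) after 40 hr compound exposure at 37 °C of 1000 glomerulus-derived human kidney mesenchymal cells/well; AC50 values obtained by fitting qHTS concentration-response data to the Hill equation.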

Cc1ccco1
inactive: Potency [1] | Potency [2] | Potency [3] | Potency [4] | caspase-3 activation [5] 0.939% | outcome [6] | outcome [7] | outcome [8] | caspase-3 activation [9] 0.332% | outcome [10] | caspase-3 activation [11] 1.57% | caspase-3 activation [12] -0.963% | outcome [13] | outcome [14] | Potency [15] | Potency [16] | Potency [17]

CCCOCC(C)OCC(C)O (configuration not stated)
inactive: Potency [1] | Potency [2] | Potency [3] | Potency [4] | caspase-3 activation [5] -2.41% | outcome [6] | outcome [7] | caspase-3 activation [9] -0.26% | outcome [10] | caspase-3 activation [11] -0.229% | caspase-3 activation [12] 0.323% | outcome [13] | outcome [14] | Potency [15] | Potency [16] | Potency [17]

CCC(C)(C)C(=O)O
inactive: Potency [1] | Potency [2] | Potency [3] | Potency [4] | caspase-3 activation [5] -0.0519% | outcome [6] | outcome [7] | outcome [8] | outcome [18] | caspase-3 activation [9] 0.0755% | outcome [10] | caspase-3 activation [11] 1.75% | caspase-3 activation [12] 1.52% | outcome [13] | outcome [14] | Potency [15] | Potency [17]

CNc1ccccc1
inactive: Potency [1] | Potency [2] | Potency [3] | Potency [4] | caspase-3 activation [5] 1.08% | outcome [6] | outcome [7] | outcome [8] | outcome [18] | caspase-3 activation [9] 1.7% | outcome [10] | caspase-3 activation [11] 0.262% | caspase-3 activation [12] -1.03% | outcome [13] | outcome [14] | Potency [15] | Potency [17]

C=CCOC(=O)COCCC(C)C
inactive: Potency [1] | Potency [2] | Potency [3] | Potency [4] | caspase-3 activation [5] -0.573% | outcome [6] | outcome [7] | outcome [8] | outcome [18] | caspase-3 activation [9] -0.0239% | outcome [10] | caspase-3 activation [11] -0.913% | caspase-3 activation [12] -2.01% | outcome [13] | outcome [14] | Potency [15] | Potency [17]

O=[N+]([O-])c1cccc(Cl)c1
inactive: Potency [1] | Potency [3] | Potency [19] | Potency [4] | outcome [6] | outcome [7] | outcome [8] | outcome [18] | caspase-3 activation [9] -0.653% | outcome [10] | caspase-3 activation [11] 0.41% | caspase-3 activation [12] -2.38% | outcome [13] | outcome [14] | Potency [15] | Potency [16] | Potency [17]

Cc1ccc2oc(=O)ccc2c1
inactive: Potency [1] | Potency [3] | Potency [19] | Potency [4] | caspase-3 activation [5] 0.624% | outcome [6] | outcome [7] | outcome [18] | caspase-3 activation [9] -0.888% | outcome [10] | caspase-3 activation [11] 1.34% | caspase-3 activation [12] -2.33% | outcome [13] | outcome [14] | Potency [15] | Potency [16] | Potency [17]

CCN(C(=O)N(CC)c1ccccc1)c1ccccc1
inactive: Potency [1] | Potency [3] | Potency [4] | outcome [6] | outcome [7] | outcome [8] | outcome [18] | caspase-3 activation [9] 0.257% | outcome [10] | caspase-3 activation [11] 2.86% | caspase-3 activation [12] 0.606% | outcome [13] | outcome [14] | Potency [15] | Potency [16] | Potency [17]

NC(=S)NNC(N)=S
inactive: Potency [1] | Potency [3] | Potency [19] | Potency [4] | caspase-3 activation [5] 0.7% | outcome [6] | outcome [7] | outcome [8] | outcome [18] | caspase-3 activation [9] -0.792% | outcome [10] | caspase-3 activation [11] 0.228% | caspase-3 activation [12] 1.03% | outcome [13] | outcome [14] | Potency [15] | Potency [16] | Potency [17]
